# Measurements reported in PubChem BioAssay (NCI).
# Compounds without any hit were thinned out: in the full panel of roughly 83,000, 20% have a hit.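 Growth was measured after 48 h exposure to one concentration of compound in 96-well plates. Values under 10 count as active.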 The source made the active and inactive calls.
# System: NCI/ADR-RES ovarian
# Assay: NCI-60 one-dose screen, 48 h (100 = growth as untreated, 0 = no growth, -100 = all killed)
# Conditions: 10 µM unless noted
row,SMILES,growth
1,OC(c1ccc(F)c(C(F)(F)F)c1)c1cnccc1NC1CCCCC1 (stereo not drawn),74.7% (inactive)
2,CC(=O)CCC(=O)OCc1cc(=O)c(O)co1,98.3% (inactive)
3,O=S(=O)(Nc1ccc(-n2cnc3cc(-c4ccc(O)cc4)ccc32)cc1)c1ccccc1,91.9% (inactive)
4,O=C1Nc2cc(-c3ccc(NC(=O)c4ccccc4)cc3)ccc2/C1=C/c1ccc[nH]1,90.1% (inactive)
5,CCCOC(=O)N[C@H]1CCc2cc(OC)c(OC)c(OC)c2-c2ccc(SC)c(=O)cc21,5.94% (active)
6,COc1ccc(C(=O)Nc2cccc(C3CCc4c(cc(OC)c(OC)c4OC)O3)c2)cc1 (stereo not drawn),38.5% (inactive)
7,COc1cc(/C=N/O)nc(-c2ccccn2)c1,4.37% (active)
8,NC(=NCCCOc1ccc(F)cc1)Nc1ccc(I)cc1,81.5% (inactive)
9,Cn1c(-c2c(N)n(CCCN3CCOCC3)c3nc(C#N)c(C#N)nc23)nc2ccccc21,78.6% (inactive)
10,CCOC(=O)c1ccc2c(c1)ncn2-c1ccc(NC(=O)Nc2cccc(C)c2)cc1,72.2% (inactive)
11,COc1ccc2[nH]c(=O)c(CN3CCN(c4nccc(-c5ccc(Cl)cc5)n4)CC3)cc2c1,82.4% (inactive)
12,O=C(/C(=C\c1ccc([N+](=O)[O-])cc1)S(=O)Cc1ccc(Cl)cc1)c1ccc(Cl)cc1 (stereo not drawn),71.7% (inactive)
13,CCN(CC)CC[n+]1cc2cc(OC)c(OC)cc2c2ccc3cc4c(cc3c21)OCO4,70.5% (inactive)
14,N#CC(C#N)=Cc1cc2ccccc2nc1Oc1ccc(C(F)(F)F)cc1,92.5% (inactive)
15,COc1cc(/C=C\C(=O)O)ccc1OCc1ccccc1,101% (inactive)
16,c1ccc(-c2cn3c(ccc4ccccc43)n2)cc1,35.7% (inactive)
17,O=C(Nc1ccc(Cl)cc1)c1cc(NCc2cc(O)ccc2O)ccc1O,82.9% (inactive)
18,N/C(=N\C(N)=N\c1nc2ccccc2s1)c1cnccn1,61.7% (inactive)
19,CCOC(=O)[C@@H](C)C[C@H](Cc1ccccc1)NC(=O)c1csc([C@@H](C[C@H](C(C)C)N(C)C(=O)[C@@H](NC(=O)[C@H]2C[C@H](O[Si](C)(C)C(C)(C)C)CCN2C)C(C)C)OC(C)=O)n1,-3.17% [9.25 µM] (active)

row,SMILES,growth
1,CC(C)N1C(=O)/C(=C2\SC(=S)N(C(C)C)C2=O)SC1=S,95.7% (inactive)
2,C#CCNC(=O)c1cccc2c1cc(C)n2-c1nc2c(c(NCc3ccccc3)n1)CCCC2,1.28% (active)
3,COc1cc2nc(-c3ccc(Cl)cc3)cc(OCCCN3CCCCC3)c2cc1OC,46.4% (inactive)
4,O=C(N/N=C/c1ccc(Oc2ccccc2)cc1)c1cnn2c1NC(c1ccccc1)C2 (stereo not drawn),68.7% (inactive)
5,O=[N+]([O-])CC(c1ccccc1)c1c[nH]c2ccccc12 (stereo not drawn),26% (inactive)
6,COc1ccc(CNCCN2C(=O)c3ccc4c5c(ccc(c35)C2=O)C(=O)N(CCNCc2ccc(OC)c(OC)c2OC)C4=O)c(OC)c1OC,-3.82% (active)
7,Cn1c(N2NC(=O)C(N=Nc3ccc(S(N)(=O)=O)cc3)C2=O)nc(-c2ccco2)c(C#N)c1=O (stereo not drawn),93% (inactive)
8,CCCOC(=O)N[C@H]1CCc2c(Cl)c(OC)c(OC)c(OC)c2-c2ccc(SC)c(=O)cc21,13.6% (inactive)
9,C/C=C(\C)C(=O)NC1=CC[C@@]2(C)C(=CCC3C2CC[C@@]2(C)C3CC[C@@H]2C(C)N(C)C)C1=O (stereo partly drawn),55.7% (inactive)
10,COc1ccccc1/C(C)=N/NC(=O)CSc1nc2ccccc2c(=O)n1Cc1ccc(S(N)(=O)=O)cc1,99.5% (inactive)
11,COc1ccc(OC)c(-c2cc(-c3ccc(Cl)cc3)c3c(N)c(C(=O)c4ccc(Cl)cc4)sc3n2)c1,103% (inactive)
12,N#C/C(=C\c1ccc(Cl)cc1)n1nnc2cc(F)c(F)cc21,17.6% (inactive)
13,COc1cccc(C(=O)NNc2nc(Cl)nc(N3CCN(C(c4ccccc4)c4ccccc4)CC3)n2)c1,88% (inactive)
14,C=C1C(=O)O[C@H]2[C@H]1CC/C(CNC(=O)/C=C/c1ccccc1)=C\CC[C@@]1(C)O[C@@H]21,69.1% (inactive)
15,CCN(CC)CCOc1ccc(NC(=O)C(C(C)C)N2C(=O)/C(=C/c3ccc(Br)cc3)SC2=S)cc1 (stereo not drawn),80% (inactive)
16,N#Cc1cccc(-c2ccc3c(c2)NC(=O)/C3=C\c2ccc[nH]2)c1,76.1% (inactive)
17,CCCCCCCCOc1ccc(/C=N/Nc2cc(C)nc3ccc(Br)cc23)cc1,65.1% (inactive)
18,O=C(N/N=C/c1cc2ccccc2n2nnnc12)Nc1ccccc1,105% (inactive)
19,COc1cc2c(c(O)c1Br)C(=O)c1c(O)cc(C[C@H](C)O)cc1[C@H]2[C@H]1c2cc(C[C@H](C)O)cc(O)c2C(=O)c2c1cc(OC)c(Br)c2O,56.3% (inactive)
